Data from PubChem BioAssay AID1159506 (National Center for Advancing Translational Sciences (NCATS), 2015).
In all, about 59,000 sequences were measured (the read-out: median about -0.00055, lowest 2% from about -2 on). Only a selection was taken, and the lowest values are over-represented in it overall.

Experiment: Identification of proteins required for the processing of the EWS-FLI1 nascent transcript;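 further: robust z of luciferase light less the median z of siRNAs with the same seed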
Settings: TC32 Ewing sarcoma NR0B1-luc vs CMV-luc (EWS-FLI1 target promoter against control promoter), 48 h; screened at 20 nM (by protocol)
In short: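 TC32 Ewing sarcoma cells carrying NR0B1-promoter or CMV-promoter luciferase reporters were reverse-transfected with single siRNAs at 20 nM, three per gene genome-wide. Luminescence was read after 48 h and normalized to non-targeting controls.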

Sequence | seed-corrected z-score
AAAACUUCACCUUAUACUC against SDF4 | -0.483
AACCUGUAUGCAUCAACUG against BMS1P11 | 2.32
UCAUAGUUUAGUUCUCGAG against BBS9 | 0.745
UUACUUUGUAGAUACAACA against FAM201A | -1.74
UGUCCAUAAACAGUAAAGG against ZNF30 | -2.51
AAUGUUGUAGUUGAUUAGC against CCDC178 | -0.836
UAGGUGAAGAUCUUGUUUC against COMMD10 | -0.785
UAAGAUACUAUGGGAAAUA against C20orf166-AS1 | -2.11
UUUGGGCAGAUAGAAGGAG against ADAMTS15 | 0.203
UUUUAUUCUUUCGCUUUUU against MEAF6 | -1.39
AAUCUCACAGGUGAAGUGG against OR2S2 | -0.14
UCUCUGUAUCGUAUGGUGG against NTN4 | -0.868
UAAGUUGACAGGCUGUCCA against NXPH3 | -2.06
UCAGUAGGCAUUGGAGCGG against CEBPA | -0.0618
UACAUAGUAAACUCGCCCG against ITCH | 0.22
CUUGUAGCUUCUCUACAUC against LOC441347 | -0.389
AUCGCUGUUAAGAAGCUCC against CIITA | -0.918
UUCGUUUCGUCUCUUCUAG against ESCO1 | 1.44
UAUAACUUGUCGGAAACGC against NPIPB3 | 0.406
UUUUAUUCCCUGUAUCAUG against ZNF619 | -2.89
UUUGAUUGAGGCAUAUGCG against REEP6 | 1.08
UUUGAUAUUCAUAACGAUC against N4BP2L2 | 0.28

Sequence | seed-corrected z-score
UGUAGUCACUUUCACAUUC against CCR2 | -2.02
UUCCUUCCAGGACAUGAGC against MIR503HG | -2.21
UUCGUGCUGGGUUAUCUCG against COL24A1 | 0.737
UUUCUAACAUAGGAUGCCG against PRKAR1A | -0.515
UUCCGGAUAGCCUACAUCC against USP36 | -0.445
UGAAGGAAGAAUCGUCGCC against PTHLH | -0.782
AGACGUUCCAUUCAUAUCU against RBMY1F | 0.399
UUCCCUCUUUGGGUCUUCC against SNX11 | 0.0123
UCAGGUGCUCCAAGUACUG against TMEM201 | -2.21
UUUGUUUCGCUGGUCUUUG against RYBP | -2.49
UGUUCAACGAGGGUAUAGC against ZNF416 | 0.828
UCCAUGGUACUUCUUAUGC against TMEM127 | -2.9
UGAAUGGACAGUAUCUCUG against CCDC54 | -0.774
AAGGUGUUUCGAGUUAUGC against POLR2J | -0.205
UAGCUUCUCACAGACUUUC against KCTD8 | -2.45
AUUGGAGGCACUGCACUCG against NTM | 0.224
UUGUCUCUCACUCAGAUUG against HOXB9 | 0.619
UUUCCAUAGACUUUCCCAC against KLF9 | -0.352
UUUUGGACCGCUGCACCUG against CBY3 | 0.744
UACAGUGACGAGAAGUUCU against RALGDS | 0.583
UUGUUUUCACUUCCAAUGC against FCAMR | -0.0643
UCUUCUUAGACCUUUCGGG against PRPF38A | -2.28

Sequence | seed-corrected z-score
UAGGGCGCAAGGGUAUGUG against SPDYE3 | -0.136
UCUAGAUACUUAAUGGUGC against LAMP2 | 0.192
UUUUGAGCCUCAGCACUCC against RGL3 | -0.0402
UGUACUGUCAGACUAAUGC against MRGPRX3 | -0.749
UUCUCGAUUAAGAAGUUUC against C18orf21 | 0.33
UUAUGUUUUCCUACUCCAC against TCEAL1 | -2.4
UUGCGAACAUUGCCUGUGC against MEP1A | 0.216
UGUAUUUUAUGUCUCUCCC against PLAC8L1 | -0.115
AUAUGAUUAGGUAGGUUUG against GDPD2 | 0.805
UCUGUGGUGAUGAACACUC against OR5J2 | -1.13
UUCUCUAGGAUGGAAAACC against LOC728752 | 0.253
UCCCAAUUCAGAUCUAUGG against FBXO42 | 0.112
AAAGUAGGACGAGAUGCCG against DDX51 | 1.06
AUCCGGAUCAUCGAGUCUG against ATP1B4 | -0.782
UAAGAUAUCUGACCACUAG against ZNF620 | 0.641
UAAUUGAGUUUCUAAAGUG against CDKAL1 | -0.809
UUCUCUUCAACCCACUUGG against JAKMIP1 | -2.7
UUCGAUACCAGCCGGUAGC against F8A2 | -12.9
AAUGUUUCCCACAUGGAUG against SMARCB1 | -1.85
UUGUGCACCACGAGCAUGG against B3GNT7 | -1.07
UUAGUUGCAAGGCAUUCAG against FAM135A | -4.23
AUCUCUUCCACUUCCGAGG against SMARCB1 | -2.19

Sequence | seed-corrected z-score
UACAGCUCCGAAAAACUCC against SIPA1 | -1.18
CAUGGUCUCAGUCAGCAUG against CBY3 | -2.21
AACCGAGUCAGAAUGGUGC against SDC1 | 0.384
UGAGCAAGGUCUCCAAUCC against SH3RF3 | -0.33
UGUUGUAGUAGUAACGCAG against LOC390937 | -3.19
UGGUGGUCCACCUUGUUAG against F13A1 | -1.25
UAUUUCGAAAAUAAUCUCC against TMEM18 | -0.129
UUUUGUGCCUUCGUUAACC against ADAM9 | -0.742
UAUUUCCAUCGGAUGAUGC against GJD3 | -0.0376
UAUACACCAAUGUCGGUCC against KDM5A | 0.142
UAUAGAGGAAAGCUAUGCC against ERCC6L | 0.528
UGUAGGAACACUCAUCACC against KCNA4 | -2.42
UUAACGUCCACCACCAGAG against TYMP | -0.582
UAUGUAGUUAAGACCAUUC against IRS1 | 0.431
UGAGUUGAAGGUCUGCCCG against MPND | -0.48
UUCUUGAAAUCCAACCACC against ACSM6 | 0.592
UUGUAUUCAUCCUUGAAGC against CCDC89 | -2.42
UAUUGUAAGAGUACACGUC against IGSF5 | -0.00495
UCCAGUUGCACUUCUGUCC against CGREF1 | -3.65
UAACUUACUGAGAAUCGGC against LCP2 | -1.05
UUUCAUCUCCAUCCGGUAG against JPH3 | -0.755
AUUGUGACUAUUAUGAGUC against MTND5P10 | -0.792

Sequence | seed-corrected z-score
UCCAUAAUCUGUUUCGCUG against INTS4 | -1.43
UUCUCGUUGAUGCGGCUCC against ASB1 | -2.16
AAAUAAUCCUGUCUACUCC against BOD1 | 0.629
ACAGUUCUCGCAGUACUGG against GPANK1 | -0.197
UUCGAUAGUCUGUUUCUGC against SLK | -2.56
UCGUCUUCGCUUUAUAUCC against EFR3A | -3.4
UCCUUGUCCACAUGGAGAC against CREBZF | -1.01
AACGAAACAAACUUGGUCC against NGEF | 0.943
AAACUCAUCACUCCAGUAC against PARP12 | 0.00618
UUCUUUUUGUCCAAACUCU against SLC25A25 | -0.247
UACAGGCUAAAUACACUCC against ANAPC13 | -2.73
UUUCUUAGGGAACCAGUUG against TAGLN2 | -0.282
UUCAAAUCCCUAUUAAAGC against ARFIP1 | 0.962
ACUAGUACUGGGAAGGUCC against CDKN1C | -2.28
UCCUGGAGCAUAUCCGAGC against TMPRSS5 | 0.289
AUAGCGAUUAUUCUCACAG against PDHA1 | 0.0331
UUUGUUGACUGCUUGACUG against METAP1D | 0.33
UCUGGGAAAACAUGGUUGU against DUBR | -1.17
AUAGGUUUCAGAGAGGUGU against CA1 | 0.901
UUGGUGCACAGCCUGGUAC against TSPAN32 | -0.435
AGACCAUCCCACGAAAUGC against PEBP1 | -1.22
UCGUUGUAUACUUUGGUGC against PRKAR2B | -0.139

Sequence | seed-corrected z-score
UUCUCCUUCAUCAAGUUCA against S100A7L2 | 0.705
UUCGUAAGUGGUCCAGUUC against GSE1 | 1.07
AAGACUUCCAUCUAAGAUC against SLC39A11 | -1.62
UUGACAGUUUCCAUCAGGC against PLIN3 | 0.105
AAUUAGAUUACCUAAACAC against CDKL2 | 0.926
UAUAACAGCAGUAUCUGUC against TMEM215 | 0.183
AGACCUUAUACAGAGCUGC against CAPG | 0.432
UCACCUACUUCGAUCUUCC against MECOM | -0.295
UUCAGGAUCGCGGUUAUCA against OR4X2 | 0.269
AAGAGCAGUAUAGCCCUUG against FAM219B | -2.73
UUUGUAGUUGUUCCCAUGC against TTPA | -0.714
UUCUGGAGCAGUUCGACAG against CNPPD1 | 0.781
UUAAUUACUCUCUUCAAUG against UGT2B7 | -0.533
UUAGAAUCGACCGGCAUUC against KIT | 0.106
UAGGUCGAAAGAACUCAGC against PEX3 | -0.0828
UAGCGAAUCUGUAAGCUGC against MLLT10 | -0.471
UCCAGUAACAAUUAAUGCC against LRRC37A | 0.451
AAAGCUCUUCUAAUGAUAG against CMPK2 | 1.05
UCAGGGUAUUCAUUGGUGC against INCA1 | -3.45
UUUCGAGUUUCAAUGCUCC against SEC31A | 0.675
UCCUUGUAGAGCUUGAUGG against TOP3B | 1.26
UACAGAUCCGCGAUGUACU against RCN3 | 0.823
